# PubChem BioAssay (Tox21)
# Records with an inconclusive call do not appear. Entries that show only a call come without a potency. Unmarked numbers belong to inactive results. Active and inactive are the calls of the source. Unless noted, calls come from the whole dose curve; as a rule, active = well fitted curve in the direction sought with a large enough effect in the repeat runs; inconclusive = weak or mixed curves; inactive = no such curve, though single readings can be large; an effect the other way counts as inactive or inconclusive.
# How the values were obtained:
# [1] = qHTS assay to identify aromatase inhibitors - cell viability counter screen (AID 743084);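 note: cells stimulated with testosterone during compound exposure; nearly all actives have a fitted effect of over 55% in size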
# [2] = biological target: Aryl hydrocarbon receptor (Homo sapiens) (UniProt P35869); experiment: qHTS assay to identify small molecule that activate the aryl hydrocarbon receptor (AhR) signaling pathway (AID 743085);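 note: HG2L7.5c1 human HepG2 liver cells with stably integrated DRE-driven firefly reporter; series mostly up to about 70 µM; nearly all actives have a fitted effect of over 15% in size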
# In short: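 Compounds were tested in HepG2 hepatocellular carcinoma cells harbouring a stably integrated luciferase gene under control of 20 DREs. Increased reporter signal after 24 h treatment at 37C was taken as AhR activation.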
# [3] = qHTS assay to identify small molecule that activate the aryl hydrocarbon receptor (AhR) signaling pathway - cell viability counter screen (AID 743086);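 note: HepG2 liver cells carrying the AhR DRE luciferase reporter; series mostly up to about 70 µM; nearly all actives have a fitted effect of over 45% in size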
# In short: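 HepG2-AhR-luc (HG2L7.5c1) cells, 4000/well, were preincubated 5 h at 37C, exposed to compound in qHTS format for 24 hr at 37C, then given CellTiter-Fluor for 30 min; viability was read as fluorescence in the reporter wells.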
# [4] = biological target: Peroxisome proliferator-activated receptor gamma (Homo sapiens) (UniProt P37231); experiment: qHTS assay to identify small molecule agonists of the peroxisome proliferator-activated receptor gamma (PPARg) signaling pathway (AID 743094; active = well fitted activation curve with a large enough effect in the signal ratio in the repeat runs, not every such curve was filed as active; the % refers to the signal ratio)
# In short: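 Following 5 h plating at 37C, PPARg-bla HEK293H cells receive compound or DMSO for 17 h; fluorescence intensity is recorded after LiveBLAzer B/G loading for 1 h at room temperature.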
# [5] = qHTS assay to identify small molecule antagonists of the peroxisome proliferator-activated receptor gamma (PPARg) signaling pathway - cell viability counter screen (AID 743194); note: nearly all actives have a fitted effect of over 55% in size
# In short: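 PPARg-UAS-bla HEK293H cells were plated, rested 5 h at 37 C, then treated with compounds plus rosiglitazone (50 nM final) for 17 h at 37 C; viability was then read by CellTiter-Glo luminescence after 30 min at room temperature.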
# [6] = qHTS assay for small molecule agonists of the antioxidant response element (ARE) signaling pathway - cell viability counter screen (AID 743203; calls by dose curve; note: nearly all actives have a fitted effect of over 55% in size)
# In short: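 Compounds in DMSO were pinned onto ARE-bla HepG2 cells plated 5 hrs earlier at 2,000 cells/well. Sixteen hours later at 37C/5% CO2, CellTiter-Glo was added and luminescence measured after 30 min at room temperature.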
# [7] = qHTS assay for small molecule activators of the heat shock response signaling pathway - cell viability counter screen (AID 743209); note: nearly all actives have a fitted effect of over 50% in size
# In short: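 Counter screen for cytotoxicity in HeLa HSE-bla reporter cells. Treatment was 5 h at 37 C; viability was detected by luminescent ATP assay (CellTiter-Glo) in the same wells as the beta-lactamase read.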
# [8] = qHTS assay for small molecule activators of the heat shock response signaling pathway (AID 743210; active = well fitted activation curve with a large enough effect in the signal ratio in the repeat runs, with a control signal flat, not every such curve was filed as active; the % refers to the signal ratio;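 note: HeLa cells with beta-lactamase reporter driven by heat shock elements; series mostly up to about 63 µM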)
# In short: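 Reporter gene assay: HeLa cells stably bearing an HSE-bla construct, compound treatment 5 h at 37 C, LiveBLAzer substrate 2.5 h at RT, fluorescence intensity.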
# [9] = qHTS assay to identify small molecule agonists of the peroxisome proliferator-activated receptor delta (PPARd) signaling pathway - cell viability counter screen (AID 743211); note: nearly all actives have a fitted effect of over 55% in size; note: potency is the fitted concentration of half-maximal effect
# In short: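 Counter screen for cytotoxicity run in parallel with the PPARd reporter screen. Beta-lactamase reporter HEK293H cells exposed to compounds 17 h; ATP-based CellTiter-Glo luminescence quantified viability.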
# [10] = biological target: Peroxisome proliferator-activated receptor delta (Homo sapiens) (UniProt Q03181); experiment: qHTS assay to identify small molecule agonists of the peroxisome proliferator-activated receptor delta (PPARd) signaling pathway (AID 743212; calls by dose curve)
# In short: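 A PPARd-bla HEK293H line with beta-lactamase under an Upstream Activator Sequence is treated with compounds at 37 C. Substrate loading for 2 h at room temperature precedes the fluorescence measurement.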
# [11] = qHTS assay to identify small molecule antagonists of the peroxisome proliferator-activated receptor delta (PPARd) signaling pathway - cell viability counter screen (AID 743213); note: nearly all actives have a fitted effect of over 50% in size; note: potency is the fitted concentration of half-maximal effect
# In short: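 Cytotoxicity counter screen: CellTiter-Glo luminescence read 30 min after addition, in the same wells as the reporter assay. There, PPARd UAS-bla HEK293H cells (3000/well) were treated 17 h at 37 C with compound and 300 nM L165041.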
# [12] = biological target: Peroxisome proliferator-activated receptor delta (Homo sapiens) (UniProt Q03181); experiment: qHTS assay to identify small molecule antagonists of the peroxisome proliferator-activated receptor delta (PPARd) signaling pathway (AID 743215; active = well fitted inhibition curve with a large enough effect in the signal ratio in the repeat runs, not every such curve was filed as active; the % refers to the signal ratio;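 note: cells stimulated with agonist L165041 at 300 nM final during compound exposure; series mostly up to about 62 µM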)
# In short: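 With L165041 present at 300 nM final, compounds were incubated 17 h at 37 C on PPARd UAS-bla HEK293H cells. A FRET-based beta-lactamase substrate was then applied for 2 h at room temperature and fluorescence intensity recorded.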
# [13] = biological target: Bile acid receptor (Homo sapiens) (UniProt Q96RI1); experiment: qHTS assay to identify small molecule antagonists of the farnesoid-X-receptor (FXR) signaling pathway (AID 743217; active = well fitted inhibition curve with a large enough effect in the signal ratio in the repeat runs, not every such curve was filed as active; the % refers to the signal ratio)
# In short: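 In this cell-based antagonist screen, inhibition of CDCA-driven (50 uM final) UAS-beta-lactamase expression in HEK 293T cells was measured by FRET fluorescence following 16 h compound exposure at 37 °C.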
# [14] = biological target: Bile acid receptor (Homo sapiens) (UniProt Q96RI1); experiment: qHTS assay to identify small molecule agonists of the farnesoid-X-receptor (FXR) signaling pathway (AID 743220; active = well fitted activation curve with a large enough effect in the signal ratio in the repeat runs, not every such curve was filed as active; the % refers to the signal ratio)
# In short: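 Beta-lactamase reporter under UAS control in GeneBLAzer FXR HEK 293T cells (5000/well) measured with LiveBLAzer FRET substrate after 2 h at room temperature. Compound exposure lasted 16 h at 37C.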
# [15] = biological target: Vitamin D3 receptor (Homo sapiens) (UniProt P11473); experiment: qHTS assay to identify small molecule agonists of the vitamin D receptor (VDR) signaling pathway (AID 743222; calls by dose curve)
# In short: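 VDR-bla cells were seeded, left 4 h, treated with compounds in DMSO for 16 h, incubated 2 h at RT with B/G FRET substrate, and read for fluorescence.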
# [16] = biological target: Vitamin D3 receptor (Homo sapiens) (UniProt P11473); experiment: qHTS assay to identify small molecule antagonists of the vitamin D receptor (VDR) signaling pathway (AID 743223; active = well fitted inhibition curve with a large enough effect in the signal ratio in the repeat runs, not every such curve was filed as active; the % refers to the signal ratio)
# In short: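 Cells carrying a VDR-driven beta-lactamase reporter (VDR-bla) were co-treated with compound and 3 nM final 1alpha,25-dihydroxyvitamin D3 for 16 h at 37C; reporter activity was measured as FRET substrate fluorescence after 2 h at room temperature.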
# [17] = biological target: Peroxisome proliferator-activated receptor gamma (Homo sapiens) (UniProt P37231); experiment: qHTS assay to identify small molecule antagonists of the peroxisome proliferator-activated receptor gamma (PPARg) signaling pathway (AID 743191; calls by dose curve; note: series mostly up to about 63 µM; nearly all actives have a fitted effect of over 30% in size)
# In short: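 GeneBLAzer PPARg UAS-bla HEK293H cells carrying a UAS-driven beta-lactamase reporter were plated at 3000 cells/well, preincubated 5 h at 37C, then given compound for 17 h at 37C; LiveBLAzer B/G FRET substrate was read after 1 h at room temperature.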
# [18] = qHTS assay to identify small molecule agonists of the farnesoid-X-receptor (FXR) signaling pathway - cell viability counter screen (AID 743218); note: nearly all actives have a fitted effect of over 45% in size
# In short: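 After 16 h at 37 C with test compounds, FXR-bla HEK 293T cells were given LiveBLAzer B/G substrate for 2 h at RT and then CellTiter-Glo; luminescence was taken after 30 min.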
# [19] = qHTS assay to identify small molecule antagonists of the farnesoid-X-receptor (FXR) signaling pathway - cell viability counter screen (AID 743221; active = well fitted cell-killing curve with a large enough effect in the repeat runs, not every such curve was filed as active; note: nearly all actives have a fitted effect of over 50% in size; note: potency is the fitted concentration of half-maximal effect)
# In short: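 Multiplexed counter screen: viability of FXR-bla HEK 293T cells under agonist stimulation by chenodeoxycholic acid (50 uM, final) and test compound for 16 h at 37 C, measured by CellTiter-Glo luminescence in the reporter wells.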
# Sequence of Bile acid receptor (Homo sapiens) (Q96RI1 whole entry, looked up): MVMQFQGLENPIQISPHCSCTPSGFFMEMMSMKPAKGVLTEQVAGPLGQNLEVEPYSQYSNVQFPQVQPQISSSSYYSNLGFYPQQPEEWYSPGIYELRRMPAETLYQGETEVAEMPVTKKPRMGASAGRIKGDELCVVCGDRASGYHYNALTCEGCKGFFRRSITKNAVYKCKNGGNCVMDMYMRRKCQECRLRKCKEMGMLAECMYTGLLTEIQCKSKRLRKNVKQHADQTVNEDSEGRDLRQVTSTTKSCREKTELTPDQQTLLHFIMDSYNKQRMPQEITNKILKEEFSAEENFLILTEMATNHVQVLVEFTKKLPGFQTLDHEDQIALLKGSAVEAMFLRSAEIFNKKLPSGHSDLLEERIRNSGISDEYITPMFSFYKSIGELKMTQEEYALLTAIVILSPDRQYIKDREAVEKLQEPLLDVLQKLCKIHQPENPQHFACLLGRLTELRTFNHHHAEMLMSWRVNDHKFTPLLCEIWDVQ
# Sequence of Vitamin D3 receptor (Homo sapiens) (P11473 whole entry, looked up): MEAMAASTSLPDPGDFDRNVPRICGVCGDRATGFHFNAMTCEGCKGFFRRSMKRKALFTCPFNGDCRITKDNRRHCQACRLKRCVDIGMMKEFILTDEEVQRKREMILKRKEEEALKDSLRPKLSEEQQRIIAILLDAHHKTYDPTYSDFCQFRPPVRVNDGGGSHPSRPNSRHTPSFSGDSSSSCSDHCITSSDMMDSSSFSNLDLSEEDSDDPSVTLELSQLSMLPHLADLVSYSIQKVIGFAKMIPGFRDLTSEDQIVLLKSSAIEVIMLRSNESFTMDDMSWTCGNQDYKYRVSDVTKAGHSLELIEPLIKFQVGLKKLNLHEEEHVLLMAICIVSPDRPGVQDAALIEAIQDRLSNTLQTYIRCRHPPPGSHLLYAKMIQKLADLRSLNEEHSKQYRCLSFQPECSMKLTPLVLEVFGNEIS
# Sequence of Aryl hydrocarbon receptor (Homo sapiens) (P35869 whole entry, looked up): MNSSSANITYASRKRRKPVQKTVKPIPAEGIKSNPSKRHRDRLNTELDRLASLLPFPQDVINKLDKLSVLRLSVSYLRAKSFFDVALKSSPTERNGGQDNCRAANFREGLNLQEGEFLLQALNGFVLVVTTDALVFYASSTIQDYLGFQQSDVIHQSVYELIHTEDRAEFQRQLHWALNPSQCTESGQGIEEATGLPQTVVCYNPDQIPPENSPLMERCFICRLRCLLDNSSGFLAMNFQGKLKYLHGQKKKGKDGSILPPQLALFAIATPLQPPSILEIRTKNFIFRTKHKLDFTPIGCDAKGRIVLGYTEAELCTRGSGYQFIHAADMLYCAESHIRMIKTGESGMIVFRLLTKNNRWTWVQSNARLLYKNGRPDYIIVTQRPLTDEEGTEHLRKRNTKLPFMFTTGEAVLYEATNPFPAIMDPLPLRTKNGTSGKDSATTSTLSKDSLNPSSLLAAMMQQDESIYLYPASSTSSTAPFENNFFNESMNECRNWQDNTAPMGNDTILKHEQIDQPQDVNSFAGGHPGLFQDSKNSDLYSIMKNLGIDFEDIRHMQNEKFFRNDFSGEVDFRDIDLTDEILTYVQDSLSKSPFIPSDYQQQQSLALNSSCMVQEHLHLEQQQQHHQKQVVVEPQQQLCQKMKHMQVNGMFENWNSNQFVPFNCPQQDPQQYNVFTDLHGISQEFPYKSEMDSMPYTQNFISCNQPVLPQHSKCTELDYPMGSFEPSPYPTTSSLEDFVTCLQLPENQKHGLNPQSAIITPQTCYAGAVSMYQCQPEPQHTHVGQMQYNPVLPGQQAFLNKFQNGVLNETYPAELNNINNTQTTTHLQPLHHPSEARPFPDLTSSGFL
# Sequence of Peroxisome proliferator-activated receptor gamma (Homo sapiens) (P37231 whole entry, looked up): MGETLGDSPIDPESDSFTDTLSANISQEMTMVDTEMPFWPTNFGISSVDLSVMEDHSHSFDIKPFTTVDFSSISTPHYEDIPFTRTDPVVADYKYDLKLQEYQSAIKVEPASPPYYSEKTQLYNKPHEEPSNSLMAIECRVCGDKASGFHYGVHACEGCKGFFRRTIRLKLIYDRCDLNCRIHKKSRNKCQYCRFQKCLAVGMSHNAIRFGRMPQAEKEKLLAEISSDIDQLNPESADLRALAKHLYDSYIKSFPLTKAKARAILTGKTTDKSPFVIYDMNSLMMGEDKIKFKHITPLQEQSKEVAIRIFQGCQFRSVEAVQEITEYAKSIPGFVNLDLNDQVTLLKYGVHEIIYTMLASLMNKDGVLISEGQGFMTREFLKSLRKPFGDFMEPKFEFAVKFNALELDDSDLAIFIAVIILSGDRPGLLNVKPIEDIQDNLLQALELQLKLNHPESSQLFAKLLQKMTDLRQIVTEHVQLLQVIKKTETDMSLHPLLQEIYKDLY
# Sequence of Peroxisome proliferator-activated receptor delta (Homo sapiens) (Q03181 whole entry, looked up): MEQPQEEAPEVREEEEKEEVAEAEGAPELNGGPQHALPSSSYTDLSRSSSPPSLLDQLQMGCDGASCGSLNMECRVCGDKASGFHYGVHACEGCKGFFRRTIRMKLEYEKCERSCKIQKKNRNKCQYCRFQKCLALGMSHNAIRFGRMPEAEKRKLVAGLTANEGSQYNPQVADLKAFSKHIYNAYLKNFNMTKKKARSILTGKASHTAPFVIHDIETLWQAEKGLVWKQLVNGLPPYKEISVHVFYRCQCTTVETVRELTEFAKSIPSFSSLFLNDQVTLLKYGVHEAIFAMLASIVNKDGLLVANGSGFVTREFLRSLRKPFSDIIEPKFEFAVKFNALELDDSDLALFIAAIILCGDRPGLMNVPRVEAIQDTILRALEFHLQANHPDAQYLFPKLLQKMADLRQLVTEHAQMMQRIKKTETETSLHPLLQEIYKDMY
SMILES,Potency [1],Potency [2],Potency [3],Potency [4],Potency [5],Potency [6],Potency [7],Potency [8],Potency [9],outcome [10],Potency [11],Potency [12],Potency [13],Potency [14],Potency [15],Potency [16],Potency [17],Potency [18],Potency [19]
CCCCCCCC/C=C\CCCCCCCC(=O)OCCOC(=O)CCCCCCC/C=C\CCCCCCCC,inactive,inactive,inactive,inactive,inactive,inactive,inactive,inactive,inactive,inactive,inactive,inactive,inactive,inactive,inactive,inactive,,,
C=C(C)C(=O)OCCC[Si](Cl)(Cl)Cl,inactive,inactive,inactive,inactive,inactive,inactive,inactive,inactive,inactive,inactive,,inactive,,,inactive,inactive,inactive,,
O=Cc1ccc(F)cc1,inactive,inactive,inactive,inactive,,inactive,inactive,inactive,,inactive,inactive,inactive,inactive,inactive,inactive,,inactive,inactive,inactive
CCCCCCCC/C=C/CCCOC(C)=O,inactive,inactive,inactive,inactive,,inactive,,,,inactive,,,inactive,inactive,inactive,inactive,inactive,inactive,inactive
CN(Cc1cc(Br)cc(Br)c1N)C1CCCCC1,inactive,inactive,inactive,inactive,inactive,inactive,,,,inactive,inactive,inactive,,inactive,,,inactive,,inactive
CCN1CCN(c2cc(-c3ccc(F)cc3)c3c(n2)CCCCCC3)CC1,inactive,inactive,inactive,inactive,inactive,inactive,inactive,inactive,,,inactive,inactive,,,inactive,inactive,inactive,inactive,inactive
CC1CCCNC1 (centres undefined),inactive,inactive,inactive,inactive,inactive,inactive,,,,,,,,,,,inactive,inactive,
Nc1ncnc2c1ncn2[C@@H]1O[C@H](COP(=O)(O)O)[C@@H](O)[C@H]1O,inactive,inactive,inactive,inactive,,inactive,inactive,inactive,10.6 µM (active),inactive,11.9 µM (active),inactive,,,inactive,inactive,inactive,,13.3 µM (active)
